# Among all 16,000 compounds or so, about 5,800 (36%) were called active. About 23% were inconclusive and are not listed. This is one part of the list. Values without a mark were called inactive. Calls come from the whole dose curve; as a rule, active = well fitted curve in the direction sought with a large enough effect; inconclusive = small, poorly fitted or top-dose-only effect, or effect the other way; inactive = no such curve, though single readings can be large or run the other way.
# Target: Cytochrome P450 2C19 (Homo sapiens) (UniProt P33261)
# Experiment: Cytochrome panel assay with activity outcomes
# Conditions: recombinant CYP, pro-luciferin dealkylation, luminescence, p450-cyp2c19; series mostly up to 57.1 µM; activity, negative = inhibition: at the top concentration
# % is set by controls: 0 for no effect and ±100 for the full control effect.
# Cytochrome P450 2C19 (Homo sapiens), sequence (P33261 whole entry, looked up): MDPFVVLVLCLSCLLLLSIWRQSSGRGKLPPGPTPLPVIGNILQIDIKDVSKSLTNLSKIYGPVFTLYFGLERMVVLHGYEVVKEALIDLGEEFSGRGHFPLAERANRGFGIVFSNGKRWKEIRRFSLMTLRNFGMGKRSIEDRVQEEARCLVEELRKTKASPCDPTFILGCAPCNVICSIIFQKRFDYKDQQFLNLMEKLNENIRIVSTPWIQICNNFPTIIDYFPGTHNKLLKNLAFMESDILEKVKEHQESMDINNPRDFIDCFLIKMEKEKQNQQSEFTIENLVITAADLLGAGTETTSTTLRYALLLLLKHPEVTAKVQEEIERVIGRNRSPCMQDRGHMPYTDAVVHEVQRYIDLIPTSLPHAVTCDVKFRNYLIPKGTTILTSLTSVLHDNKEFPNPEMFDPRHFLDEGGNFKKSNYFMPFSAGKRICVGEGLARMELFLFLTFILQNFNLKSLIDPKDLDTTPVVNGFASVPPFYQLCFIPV
Compound,AC50,"activity, negative = inhibition"
O=C1c2ccccc2C(=O)c2c(NC3CCCCC3)ccc(Nc3ccc(S(=O)(=O)O)cc3)c21,3.98 µM (active),–
CCCCN1CCC(n2c(=O)[nH]c3ccccc32)CC1,–,26.7%
O=C(c1cnccn1)N1CCC2(CCN(Cc3nccs3)CC2)CC1,–,21.5%
Cc1nc(S(=O)(=O)N(C)c2ccccc2)c(C#N)c(C)c1Cl,6.31 µM (active),–
CC(C)(C)N1C(=O)[C@H]2[C@H]3[C@H](O)[C@H](O)C/C(=N/NC(=O)OCc4ccccc4)[C@@H]3CC[C@@H]2C1=O,–,6.74% [at 11.4 µM]
CCOC(=O)N/N=C1/C[C@@H](O)[C@@H](O)[C@@H]2[C@@H]3C(=O)N(c4cccc(Oc5ccccc5)c4)C(=O)[C@H]3CC[C@H]12,–,42.4% [at 11.4 µM]
Nc1nc2c(ncn2[C@@H]2C=C[C@@H](CO)C2)c(=O)[nH]1,–,-3.48% [at 11.4 µM]
O=C(CCCCCn1c(=O)[nH]c2ccsc2c1=O)NCc1ccc2c(c1)OCO2,10 µM (active),–
CN(C)N1C(N)=C(C#N)C(c2cccnc2)C2=C1CC(C)(C)CC2=O (stereo unspecified),–,-55.4%
COc1cccc([C@@H]2Oc3ccc(OC)cc3/C(=N/OC[C@@H](O)COCc3ccco3)[C@@H]2O)c1,1.58 µM (active),–
O=[N+]([O-])c1cc(/C=N/N2CCN(C3c4ccccc4-c4ccccc43)CC2)ccc1Cl,–,1.97%
CCCCN1C(=O)CC(Sc2ccccc2C(=O)O)C1=O (stereo unspecified),–,-28.3%
CC(C)NC(=O)N1CC2(CCN(C(=O)c3ccco3)CC2)C1,–,-2.81%
CCN1CCN(CCCNC(=O)C(NC(=O)C2CCC(C)CC2)C(C)C)CC1 (stereo unspecified),–,9.56%
C/C(=N\NC(N)=S)c1ccc[nH]1,–,20.4% [at 11.4 µM]
C[C@@H](C(=O)O)c1ccc(C(=O)c2cccs2)cc1,–,-23.7% [at 25.6 µM]
COC(=O)c1ccc(C23CC2(C(NP(=O)(c2ccccc2)c2ccccc2)c2ccccc2)C3)cc1 (stereo unspecified),10 µM (active),–
Cc1ccc(NC(=S)Nc2ccc(Br)cc2)cc1,0.562 µM (active),–
CC(C(=O)NC1CCCC1)N(C(=O)c1snc(C(N)=O)c1N)c1ccc2c(c1)OCCO2 (stereo unspecified),15.8 µM (active),–
CN1CCc2c(cc(O)c(O)c2Cl)[C@H](c2cccc(Cl)c2)C1,inactive,–
COc1cccc(-c2nc(NCc3ccccc3OC)c3ccccc3n2)c1,7.94 µM (active),–
Cc1cc(C)cc(NC(=O)CCc2nc3ccccc3[nH]2)c1,1.58 µM (active),–

Compound,AC50,"activity, negative = inhibition"
O=C(CSc1nc2ccccc2o1)Nc1ccccc1N1CCCCCC1,15.8 µM (active),–
CCOC(=O)c1oc2nc(CC(C)C)c3c(c2c1N)CCC3,11.2 µM (active),–
Cc1ccccc1OCC(=O)N/N=C1\CCOc2c(C)cccc21,–,-3.29%
CCC(=O)Nc1cc(-c2nn(C)c(=O)c3ccccc23)ccc1N1CCCCC1,15.8 µM (active),–
N#Cc1cccc(-c2nc(NCc3ccccc3)c3ccccc3n2)c1,6.31 µM (active),–
COc1ccc(C(=O)NNC(=S)NC(=O)c2ccco2)cc1,–,-61.5%
COc1ccc(CSc2nnnn2C)cc1[N+](=O)[O-],10 µM (active),–
CN(C)CCNC(=O)C(C(=O)c1ccc(F)cc1)n1ccccc1=O (stereo unspecified),–,-7.72%
CCCc1nnc(SCC(=O)N2CCCC(C)C2)n1CC1CCCO1 (stereo unspecified),–,-12.9%
COc1ccc(OC)c(C(=O)CN2C(=O)NC(C)(c3ccccc3)C2=O)c1 (stereo unspecified),0.224 µM (active),–
O=C(O)c1nn(-c2ccccc2)ccc1=O,–,-12%
COc1cc(N=c2ssnc2Cl)cc(OC)c1OC,1.12 µM (active),–
COc1cccc(NC(=O)c2cc(-c3cccnc3)nc3c(Cl)cccc23)c1,6.31 µM (active),–
CC1(C)[C@@H]2CC[C@]1(C)[C@@H](OC(=O)CSC#N)C2,–,-26.6% [at 11.4 µM]
CO[C@@H]1COC(=O)[C@@H](C)NC(=O)C/C=C\[C@@H](C)[C@H](NS(=O)(=O)c2ccc(C)cc2)COC(=O)[C@H](C)NC(=O)C/C=C\[C@H]1C,–,1.72% [at 11.4 µM]
COc1ccc(CC(NC(C)=O)C(=O)NC2CCN(C(=O)Nc3ccc(Cl)cc3)CC2)cc1OC (stereo unspecified),–,-29.6%
CO[C@H]1COC(=O)[C@H](C)COC(=O)C/C=C\[C@@H](C)[C@H](OC)COC(=O)C/C=C\[C@@H]1C,–,-42.3% [at 11.4 µM]
Cc1ccc(S(=O)(=O)N[C@H]2COC(=O)C/C=C\[C@@H](C)[C@H](NS(=O)(=O)c3ccc(C)cc3)COC(=O)C/C=C\[C@H]2C)cc1,–,30.4% [at 11.4 µM]
Cc1noc(C)c1-c1nc(Nc2ccccc2)c2ccccc2n1,–,0.272%
Cc1noc(N)c1C(=O)Nc1ccc(F)cc1,–,-25.6%
CCN1CCN(c2nn3c(=O)c4ccccc4nc3c3ccccc23)CC1,–,-58.2%
NC(N)=Nc1nc(CCN2C(=O)c3ccccc3C2=O)cs1,2.82 µM (active),–

Compound,AC50,"activity, negative = inhibition"
Cc1ccccc1NC1=C(C(=O)c2ccccc2)N(C)S(=O)(=O)c2ccccc21,8.91 µM (active),–
O=C(OCc1cccc(F)c1)c1ccc2c(c1)-c1ccccc1C2=O,11.2 µM (active),–
COC(=O)C1C(=O)C2=C(CC1C)NC(=O)CC2c1cccc(C)c1 (stereo unspecified),11.2 µM (active),–
O=C(Nc1cccc2cccnc12)[C@@H]1[C@@H](C(=O)O)[C@H]2CC[C@@H]1O2,–,29.3% [at 11.4 µM]
O=C(NCc1n[nH]c(=S)n1-c1cccc(Cl)c1)c1ccc(S(=O)(=O)N2CCCC2)cc1,–,-8.01%
Cc1c(-c2ccccc2)oc2c(C(=O)OCCN3CCCCC3)cccc2c1=O,–,16.9% [at 25.6 µM]
CC1(C)CC2(CC(c3cccs3)c3cc(Cl)c(O)cc3O2)NC(=S)N1 (stereo unspecified),2.82 µM (active),–
COc1ccc2nc(C)cc(SCC(=O)NNC(=O)COc3ccc(C)cc3)c2c1,3.16 µM (active),–
O=C(O)Cc1cccnc1,–,9.66% [at 11.4 µM]
CC(=O)Nc1ccc(NC(=O)Cn2c(-c3ccc(F)cc3)cnc2SCC(=O)Nc2c(C)cccc2C)cc1,1.58 µM (active),–
O=c1cc(-c2ccccc2)oc2cc(O)cc(O)c12,0.794 µM (active),–
COCC(=O)N1CCC2(CC1)CCN(C(=O)Nc1ccc(OC)cc1)CC2,inactive,–
CCSC1=C(C#N)C2(CCCCC2)C(C#N)=C(N)N1,5.01 µM (active),–
O=C(Oc1ccccc1)N1CCC2(CC1)CCN(c1ccccc1)CC2,–,-34.4%
CS(=O)(=O)N(CC(=O)Nc1cccc(F)c1)c1cccc([N+](=O)[O-])c1,7.94 µM (active),–
COc1ccc(NC(=O)N2CC[C@@]3(CCCN(C(=O)c4cnccn4)C3)C2)cc1,–,17.4%
Nc1ncnc2c1ncn2C1CCCC1,–,4.13%
O=C(N/C(=C/c1cccs1)c1nc2ccccc2[nH]1)c1ccccc1,–,-29.6%
CC1(C)CCC=[N+]1[O-],–,5.41%
O=C(c1ccco1)N1CCC2(CC1)CN(c1ccccn1)C2,–,-14.5%
C#CCn1c(S(=O)(=O)Cc2ccc(OC)cc2)nc(-c2ccccc2)c1-c1ccccc1,2.24 µM (active),–
CN=C1N[C@H](c2ccccc2)N(c2ccccc2)S1,–,8.52%

Compound,AC50,"activity, negative = inhibition"
CN1CCN(c2ncc3nc(-c4cccc(C#N)c4)c(=O)n(C)c3n2)CC1,–,-41.4%
O=C(O)[C@@H]1[C@@H](C(=O)O)[C@]23C[C@@]2(C(=O)O)[C@]2(C(=O)O)CCC3=C3CCCC312,–,37.4% [at 11.4 µM]
C=C(C)C(=O)N1CC2(CC(c3cccc(NC(=O)c4ccccc4)c3)=NO2)C[C@@H]1C(N)=O (stereo partly specified),–,-42%
C=C1C(=O)C=C2CN(C(=O)c3ccccc3)[C@@](Cc3ccc(F)cc3)(C(=O)OC)[C@@H]12,5.01 µM (active),–
CCOC(=O)CSc1nc(-c2ccccc2)nc2ccccc12,4.47 µM (active),–
CC(=O)OCC(=O)[C@@]1(OC(C)=O)[C@H](C)C[C@H]2[C@@H]3C[C@H](F)C4=CC(=O)C=C[C@@]4(C)[C@]3(F)[C@H](O)C[C@@]21C,–,-34.6% [at 25.6 µM]
COC(=O)N/N=C\C=C\c1ccc2c(c1)OCO2,–,-7.72%
CNc1csc(C)c(C)c1=O,28.2 µM (active),–
c1c[nH]c(CN2CCOCC2)n1,–,-4.4% [at 11.4 µM]
Cc1ccc(CN(C(=O)c2cc3ccccc3oc2=O)C2CCS(=O)(=O)C2)cc1 (stereo unspecified),14.1 µM (active),–
Cc1cc(=O)n2c3ccccc3n(CC(O)CN3CCCCC3)c2c1C#N (stereo unspecified),–,-17.8%
CO[C@@H]1COC(=O)C/C=C\[C@H](C)[C@H](OC)COC(=O)[C@H]2CCCN2C(=O)C/C=C\[C@H]1C,–,3.47% [at 11.4 µM]
COc1ccccc1CNc1nc(-c2cccc(C#N)c2)nc2ccccc12,3.98 µM (active),–
CCN(CC)CCOc1ccc2nc(N(C)C)sc2c1,–,-20.4%
Cc1ccc(C(=N)c2ccccc2Cc2cccc3ccccc23)c2ccccc12,1.26 µM (active),–
CNc1oc(-c2cccs2)nc1C#N,–,-24%
N[C@@](CCc1ccccc1)(C(=O)O)c1ccccc1,–,-19.5% [at 11.4 µM]
FC(F)(F)c1ccccc1-c1cc(NCCN2CCOCC2)ncn1,–,15.6%
CC(=O)NCCNc1nc(-c2ccccc2Cl)nc2ccccc12,3.98 µM (active),–
CN(C)C(=O)c1ccc(-c2nc(NCc3cccs3)c3ccccc3n2)cc1,10 µM (active),–

# From PubChem BioAssay AID1851 (National Center for Advancing Translational Sciences (NCATS), 2009)
